HTR5A ag ctr = HTR5A agonism, opioid heterodimer counter-screen; P47898; HTR5A agonist assay, luminescence, cell-based; activation, % at 9.3 µM; 340,000 tested, 0.61% active; AID 504692; in the data active = activation mostly above about 9.5%, no sharp cut-off; inactive = mostly below about 7.6%
Target sequence (P47898 whole entry, looked up): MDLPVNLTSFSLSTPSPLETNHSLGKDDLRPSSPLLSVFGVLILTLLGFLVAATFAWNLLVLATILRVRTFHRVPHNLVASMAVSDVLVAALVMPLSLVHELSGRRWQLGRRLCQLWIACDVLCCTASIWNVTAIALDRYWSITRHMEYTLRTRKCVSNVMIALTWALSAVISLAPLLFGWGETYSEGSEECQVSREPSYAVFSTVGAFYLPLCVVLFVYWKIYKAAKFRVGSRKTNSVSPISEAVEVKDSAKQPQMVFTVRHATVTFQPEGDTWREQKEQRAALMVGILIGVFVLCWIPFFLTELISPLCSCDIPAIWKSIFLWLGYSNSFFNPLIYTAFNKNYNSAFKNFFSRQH
HTR5A inv ag = counter-screen for OPRM1-OPRD1 inverse agonists: human HTR5A inverse agonism; HTR5A cell line, luminescence; inhibition, % at 9.3 µM; P47898; 340,000 tested, 0.083% active; AID 504634; in the data active = inhibition mostly above about 23%, no sharp cut-off; inactive = mostly below about 18%
OPRM1-OPRD1 inv = inverse agonist of human OPRM1-OPRD1 heterodimerization | inhibition, % at 9.3 µM | 340,000 tested, 0.21% active | cell-based MOR-DOR heterodimer luminescence, inverse agonism | P35372+P41143 | AID 504357; in the data active = inhibition above about 22%, passing the limit was not always enough
OPRM1-OPRD1 ag = agonists of human mu-delta opioid receptor heterodimerization; AID 504326; 340,000 tested, 0.3% active; cells, OPRM1-OPRD1 heterodimerization, luminescence; P35372+P41143; activation, % at 9.3 µM
MOR-DOR ag conf = confirmation of human OPRM1-OPRD1 heterodimerization agonists; shares compounds with OPRM1-OPRD1 ag; cells, MOR-DOR heterodimerization, luminescence complementation; activation, % at 9.3 µM; 830 tested, 45% active; AID 504904
HTR5A ag counter = activates human HTR5A in OPRM1-OPRD1 agonist counter-screen; activation, % at 9.3 µM; HTR5A agonist counterscreen, cell luminescence; shares compounds with OPRM1-OPRD1 ag; 830 tested, 8% active; in the data active = activation above about 17%
Hits are given with their value; n = inactive; x = no result shown. The list is not random: actives were taken first. Their share in the collection is about 1.1%. Cut-off read from the data, not from the text of the source, unless noted: active = activation above about 18%; inactive = the rest.

SMILES	HTR5A ag ctr	HTR5A inv ag	OPRM1-OPRD1 inv	OPRM1-OPRD1 ag	MOR-DOR ag conf	HTR5A ag counter
CCOc1ccc(/C=N/NC(=O)CC(=O)Nc2ccc(Cl)c(Cl)c2)cc1	n	n	n	21	n	n
CC(=O)NC1C(=O)N=C(SCC(=O)Nc2c(C)cccc2C)NC1=O (stereo not drawn)	n	n	n	n	x	x
O=C(OCC(=O)N1CCC(Cc2ccccc2)CC1)c1ccccc1NCCO	n	n	n	n	x	x
N#C/C(=C/c1ccco1)C(N)=S	n	n	n	n	x	x
O=C(COc1ccccc1[N+](=O)[O-])N1CCN(C(=O)c2ccco2)CC1	n	n	n	n	x	x
C/C=C(\C)CN1CCC(n2nccc2NC(=O)CCc2ccccc2)CC1	n	n	n	20	n	n
COc1ccc(CC(=O)Nc2ccc(-c3cn4cccc(C)c4n3)cc2)cc1OC	n	n	n	n	x	x
CCN(CC)c1ccc2cc(-c3nc4ccccc4[nH]3)c(=O)oc2c1	n	n	n	n	x	x
CCOC(=O)C1=C(c2ccccc2)N(C)C(=O)NC1c1ccc(O)c(OC)c1 (stereo not drawn)	n	n	n	n	x	x
CCC(=O)NC(=S)Nc1cccc(Cl)c1N1CCCC1	n	n	n	n	x	x
CC(C)(C)c1ccc(C(=O)NCC(=O)N2CCNC(=O)C2)cc1	n	n	n	n	x	x
CCCC(C)C(=O)Nc1ncc(S(=O)(=O)c2ccc([N+](=O)[O-])cc2)s1 (stereo not drawn)	n	n	n	20.9	n	n
O=C(Nc1ccc2c(c1)CCC2)c1cnn2c1NC(c1ccco1)CC2C(F)(F)F (stereo not drawn)	n	n	n	23.4	n	n
CCC(C)[C@H](NC(=O)N1CC(=O)Nc2ccccc21)C(=O)NC(C)CCc1ccccc1 (stereo partly drawn)	n	n	n	n	x	x
Cc1ccc(NC(=O)NCC(c2ccccc2)N(C)C)cc1 (stereo not drawn)	n	n	n	353	23	17
Cc1c(Cl)cccc1NC(=S)NCC(c1cccnc1)N(C)C (stereo not drawn)	n	n	n	474	n	n
Cc1cc(O)c(/C=N/Nc2cccc(Cl)c2)c(=O)o1	n	n	n	n	x	x
O=C(Nc1ccc2c(c1)C(=O)N(c1ccccc1)C2=O)c1cccs1	n	n	n	18.4	n	n
COC1=C(c2ccccc2)C(=O)c2ccccc2C1=O	n	n	n	n	x	x
C=CC[C@H](CC(=O)N(CCO)Cc1ccccc1)C(=O)NC[C@H](OC(=O)[C@@H](CC=C)Cc1ccc(F)cc1)c1ccccc1	n	n	n	n	x	x
COc1ccc(-c2nn(-c3ccccc3C)cc2CNCc2cccnc2)cc1F	n	n	n	72.2	134.1	n
CCn1c(/C=C/c2c(C)[nH]c3ccccc23)nc2ccccc2c1=O	n	n	n	27	n	n
O=C(Nc1ncccn1)c1cc(-c2cccc(Br)c2)nc2ccccc12	n	n	n	n	x	x
CS(=O)(=O)NCCSCc1ccccc1	n	n	n	n	x	x
CC(C)c1ccc(S(=O)(=O)Nc2ccc(SC(F)F)cc2)cc1	n	n	n	18.3	n	n
SMILES	HTR5A ag ctr	HTR5A inv ag	OPRM1-OPRD1 inv	OPRM1-OPRD1 ag	MOR-DOR ag conf	HTR5A ag counter
COC(=O)c1nc2nc(C)cc(C(F)(F)F)n2n1	n	n	n	n	x	x
O=C(CN1CCN(c2ccccc2F)CC1)c1c[nH]c2ccccc12	n	n	n	n	x	x
Cc1ccc(S(=O)(=O)N2[C@@H](c3ccc(C(C)(C)C)cc3)C(C(=O)O)=CC[C@H]2c2cccs2)cc1	n	n	n	26.5	23.9	n
COc1cc(/C=N/NC(N)=S)ccc1OCC(=O)Nc1ccc(C)c(C)c1	n	n	n	22.2	n	n
OCC1(CCc2ccccc2)CCN(Cc2cc(F)ccc2-n2cccn2)CC1	n	n	n	77.9	92.3	n
Cc1nc2nc(C)n(CCN3CCOCC3)c(=O)c2c(-c2cccc([N+](=O)[O-])c2)c1C(=O)CCCCCCCCCCN1CCC(c2ccccc2)(c2ccccc2)CC1	n	n	n	25.8	130.7	n
Fc1nc(F)c(F)c(NCCCNc2c(F)c(F)nc(F)c2F)c1F	n	n	n	n	x	x
COC(=O)c1cc(S(=O)(=O)N2CCN(c3ccc(C(C)=O)cc3)CC2)cn1C	n	n	n	n	x	x
CN(C)C(CNC(=O)CCc1c[nH]c2ccccc12)c1ccccc1 (stereo not drawn)	n	n	n	137.8	19.6	n
COc1ccc(/C=N/Nc2c(Cl)cc(Cl)cc2Cl)cc1CN1CCOCC1	n	n	n	30.7	n	n
Cc1ccc(/C=N/NC(=O)c2cccc(S(=O)(=O)Nc3cccc(Cl)c3)c2)o1	n	n	n	19.1	21.5	n
C/C(=N\NS(=O)(=O)c1ccc(Cl)c([N+](=O)[O-])c1)c1cc2ccccc2o1	n	n	n	n	x	x
Cc1ccc(NC(=O)CNCC(c2ccccc2)N(C)C)cc1F (stereo not drawn)	n	n	n	39.5	n	n
O=C(O)c1cc(S(=O)(=O)Nc2cc(Cl)ccc2Oc2ccccc2)ccc1O	n	n	n	n	x	x
CC(CC(=O)N(CCC1=CCCCC1)c1c(N)n(Cc2ccccc2)c(=O)[nH]c1=O)c1ccccc1 (stereo not drawn)	n	n	n	39.1	32.7	n
O=C(c1cccnc1)c1cccnc1	n	n	n	n	x	x
COc1ccc(-n2nnnc2SCC(=O)N2CCCC2=O)cc1	n	n	n	n	x	x
CC(C)C(=O)NCCc1c[nH]c2ccccc12	n	n	n	n	x	x
CN1CCN(c2ccc(NC(=O)c3ccc(-c4cccc([N+](=O)[O-])c4)o3)cc2)CC1	n	n	n	99.7	93.3	n
CCC(c1ccccc1)C(CC)c1cc(O)c(O)c(O)c1 (stereo not drawn)	n	n	n	18.1	n	n
CCOC(=O)C1CCN(c2c(C(=O)c3ccccc3)cnc3ccc(CC)cc23)CC1	n	n	n	n	x	x
Cc1c(CCOC(=O)c2ccccc2)sc[n+]1CC(=O)c1ccc(Br)cc1	n	n	n	35.7	54.0	n
O=C(Nc1cccnc1)c1sc(Nc2ccccc2F)nc1-c1ccccc1	n	n	n	21	n	n
COc1ccc(-c2cn[nH]c2-c2ccc(OCc3ccccc3)cc2O)cc1	n	n	n	n	x	x
CSc1ccccc1NC(=O)Nc1ccc(Cl)cc1	n	n	n	26	n	n
Cc1nc2cc(NC(=O)c3ccc([N+](=O)[O-])s3)ccc2s1	n	n	n	29.8	n	n
COc1ccc(C2CC(c3ccc(Br)cc3)=NN2C(=O)CSC2=NCCS2)cc1 (stereo not drawn)	n	n	n	101.9	n	n
O=C(NNC(=S)NC(=O)c1ccc(F)cc1)c1ccncc1	n	n	n	n	x	x
COc1cccc(Nc2nc(N)nc(CCl)n2)c1	n	n	n	n	x	x

Screening results deposited in PubChem by The Scripps Research Institute Molecular Screening Center.
